# From PubChem
# Only some compounds are listed: those with a hit (about 4.9% of all), similar ones and a draw of the others.
# HSF-1 act: increases HSF-1 driven luciferase reporter signal; NIH3T3-HGL HSF-1 luciferase reporter, MG132, 8 h; 100% = twice DMSO control signal; activation, % at 9 µM; 300,000 compounds, 1.7% hits; AID 504408;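 active = mean replicate activation of at least 50% with a set share of replicates each reaching 50%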;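 note: 0% = median of the neutral control wells and 100% = twice that signal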
# Platelet DG rel: platelet dense granule release activity; 300,000 compounds, 0.22% hits; inhibition, %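 (compounds screened at 7.5 µM in platelet-rich plasma)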; human platelet-rich plasma, SFLLRN dense granule ATP release, luminescence;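 active = mean replicate score, as percent of positive control, at or above 50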
# HSF1 inh: HSF1 inhibition | NIH3T3-HGL HSE-luciferase, MG132-induced, luminescence 8 h; stronger effect = lower value | activity change, negative = inhibition, % at 7.5 µM (by protocol) | 300,000 compounds, 0.77% hits | AID 2098;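 active = more than half of replicate wells show activity change below -50%, luminescence cut by over half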;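 note: luciferase reports HSF-1 transcriptional activity via heat shock element; 0% = median of DMSO wells and -100% = zero luminescence signal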
# dFosB activator: enhances mouse delta FosB homodimer DNA binding; P13346; purified delta FosB, TAMRA-CDK5 oligo fluorescence polarization; percent of positive-control signal above neutral wells; activation, % at 25 µM; 340,000 compounds, 0.99% hits;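 active = mean activation above about 17%, with every replicate also reaching it, limit read from the data, passing the limit was not always enough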
# Target sequence (P13346 whole entry, looked up): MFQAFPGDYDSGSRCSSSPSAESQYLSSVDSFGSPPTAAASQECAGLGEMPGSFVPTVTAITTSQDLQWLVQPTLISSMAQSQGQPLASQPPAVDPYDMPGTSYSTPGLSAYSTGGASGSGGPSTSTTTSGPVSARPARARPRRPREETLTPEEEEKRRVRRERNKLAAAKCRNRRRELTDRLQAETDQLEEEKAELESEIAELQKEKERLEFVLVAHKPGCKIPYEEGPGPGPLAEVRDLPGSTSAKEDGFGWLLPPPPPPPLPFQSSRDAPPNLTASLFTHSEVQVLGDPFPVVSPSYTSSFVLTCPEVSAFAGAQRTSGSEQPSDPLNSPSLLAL
# MPTP block: permeability transition pore inhibition. isolated mouse mitochondria, Ca2+ swelling absorbance, 30 min. inhibition, % at 10 µM. 360,000 compounds, 1.4% hits. AID 602449;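 active = inhibition of 50% or more, scaled per plate between neutral and stimulator controls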;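 note: 0% = DMSO wells given calcium and 100% = 1 mM EGTA wells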
# HSP90 refold inh: blocks HSP90-mediated luciferase refolding in reticulocyte lysate; 290,000 compounds, 0.91% hits; Rabbit reticulocyte lysate, luciferase refolding luminescence, 3 h; inhibition, % at 5.6 µM;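 active = inhibition above the screen-wide mean plus 3 SD, computed separately per campaign, cut at about 16% in these data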;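 note: 0% = DMSO wells and 100% = 60 µM geldanamycin wells; inhibitors lower the luminescence because luciferase stays unfolded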
# MPTP counter: Rhodamine 123 counter-screen of mitochondrial pore hits. shares compounds with MPTP block. isolated mitochondria, membrane potential, Rhodamine 123 fluorescence. inhibition, % at 10 µM. 5,000 compounds, 78% hits; in the data active = inhibition above about 22%;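 note: 0% = DMSO vehicle and 100% = positive control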
# MPTP abs DR: MPTP inhibition, dose response swelling confirmation. AID 651561. 780 compounds, 58% hits. isolated mitochondria swelling, absorbance. shares compounds with MPTP block. IC50, µM; in the data active = IC50 below about 20 µM
# MPTP cs DR: MPTP inhibitor counter-screen activity, dose response. shares compounds with MPTP block. isolated mitochondria counterscreen, fluorescence read-out. IC50, µM. 780 compounds, 49% hits. AID 651564; in the data active = IC50 below about 80 µM
# Starred values were filed as active, the others as inactive; i = inactive; ? = inconclusive; . = no result given.
SMILES,HSF-1 act,Platelet DG rel,HSF1 inh,dFosB activator,MPTP block,HSP90 refold inh,MPTP counter,others
Cc1csc2nc(SCC(=O)N3CCN(c4ccccc4)CC3)[nH]c(=O)c12,6,6,2,-9,0,-2,.,
O=S(=O)(Nc1cccnc1)c1ccc(C2CCCCC2)cc1,-5,-2,16,?,104*,3,106*,
Cc1cnc(C(=O)N2CCN(S(=O)(=O)c3cc(C(F)(F)F)cc(C(F)(F)F)c3)CC2)cn1,.,.,.,-11,88*,.,105*,
O=[N+]([O-])c1cc(-c2ccccc2)cc([N+](=O)[O-])c1O,.,.,.,0,78*,.,89*,
O=C(O)C1CCCCC1C(=O)N1CC=C(c2ccccc2)CC1 (stereo unspecified),-48,6,-40,2,74*,0,11,MPTP abs DR=>100;MPTP cs DR=>80
O=C(Nc1ccccc1)Nc1ccc(Br)cc1F,25,0,15,9,53*,-2,84*,
CCOC(=O)C1(CCc2ccccc2)CCN(C(=O)CN2CCOC2=O)CC1,31,-5,9,-5,0,1,.,
CC(C)(C)C(=O)NC(=S)NNC(=O)c1sc2ccccc2c1Cl,-75,5,-69*,-13,61*,12,21*,
CCOc1ccc(CN(C)c2ccc(S(=O)(=O)N3CCN(C)CC3)cc2[N+](=O)[O-])cc1OC,.,.,.,-5,55*,.,93*,
Cc1ccc(CNc2nc(N)c([N+](=O)[O-])c(NCc3ccccc3)n2)cc1,-8,-15,-5,3,6,3,.,
O=c1[nH]c(CSc2nc3ccccc3[nH]2)nc2c1cnn2-c1ccccc1,24,0,9,-19,4,4,.,
O=S(=O)(c1cccc(NC(=S)N2CCN(c3cccc(Cl)c3)CC2)c1)C(F)F,26,-7,9,4,77*,-4,86*,
O=C(c1ccc(-c2ccccc2Cl)o1)N1CCCCCCC1,.,.,.,-5,0,.,.,
CC(=O)c1nnn(-c2nc(N)nc(N(c3ccccc3)c3ccccc3)n2)c1C,-4,-4,4,-27,5,-1,.,
CCOc1ncccc1C(=O)OCC(=O)N(CC(C)C)C1CCS(=O)(=O)C1 (stereo unspecified),-8,10,-7,2,0,2,.,
Cc1sc(NC(=O)/C=C/c2ccco2)c(C(=O)OC(C)C)c1C,12,-81,17,-3,52*,2,1,MPTP abs DR=>100;MPTP cs DR=>80
O=C(N/N=C/c1cccc(F)c1)c1csc2c1CCCC2,39,12,24,-3,-1,-10,.,
COCCCNCCOc1ccc(C(C)(C)c2ccccc2)cc1,7,-4,3,-11,97*,1,-7,MPTP abs DR=5.7*;MPTP cs DR=>80
CC(=O)c1ccc(NC(=O)Nc2ccc(Cl)cc2)cc1,47,9,28,-3,85*,-3,86*,
Cc1cc(C)cc(NC(=O)Nc2ccccc2N2CCCCC2)c1,17,5,-5,-10,63*,-1,61*,
COc1ccccc1CC(Cc1nc2ccccc2[nH]1)c1nc2ccccc2[nH]1 (stereo unspecified),2,2,2,4,1,6,.,
COc1ccc(S(=O)(=O)N2CCN(C(=O)CCSc3ccccc3)CC2)cc1,.,.,.,-10,1,.,.,
CCCCC(=O)NS(=O)(=O)c1ccc(N=NN2CCOCC2)cc1,-14,-4,-4,-3,0,1,.,
CCOC(=O)c1sc(NC(=O)CSc2nc(-c3ccco3)cc(C(F)(F)F)n2)c(C#N)c1C,3,23,-2,-1,84*,1,7,MPTP abs DR=4*;MPTP cs DR=<2.5*
Fc1ccc(CNC(=S)Nc2cccc(C(F)(F)F)c2)cc1,3,-1,1,-11,100*,-2,85*,
SMILES,HSF-1 act,Platelet DG rel,HSF1 inh,dFosB activator,MPTP block,HSP90 refold inh,MPTP counter,others
Cc1cc2occ(CC(=O)N(C)CC(=O)Nc3ccccc3Cl)c2cc1C,18,4,9,-6,0,.,.,
O=C(/C(=C(\[O-])c1ccccc1)[n+]1ccc2ccccc2c1)c1ccccc1,4,-9,-4,0,-2,-2,.,
Cc1ccc2nc(SC(C)C(=O)N3CCOCC3)[nH]c2c1 (stereo unspecified),17,9,17,-5,1,-2,.,
O=C(Nc1cccc(Br)c1)c1ccc(CSc2ccccc2)cc1,14,-5,9,-6,67*,-2,77*,
COc1ccc(-c2noc(CSc3nc(N)cc(=O)[nH]3)n2)cc1,-7,-2,-6,-12,74*,-3,45*,
Cc1ccc(O)c(N=Nc2ccc(S(=O)(=O)N3CCCC3)cc2)c1,-2,8,10,1,0,-3,.,
O=C(Nc1cccc(Cl)c1)N(CCN1CCOCC1)Cc1ccccc1F,3,2,7,-7,79*,-2,77*,
CC[C@@]12C(=O)N(c3ccc(OC)cc3)C(=O)N1[C@H](c1cccc(C)c1)[C@@H]1C(=O)N(Cc3ccccc3)C(=O)[C@@H]12,-5,8,2,-15,-1,2,.,
Cc1ccc(CNC(=O)c2cc(-c3cc(C)cc(C)c3O)n[nH]2)cc1,6,-1,-1,15,88*,-3,73*,
OCCNCc1ccc(OCc2ccc(Cl)cc2Cl)cc1,26,5,17,1,94*,2,-6,MPTP abs DR=4.2*;MPTP cs DR=>80
Cc1ccc(S(=O)(=O)N2CCOC23CCN(C(=O)C(=O)NCc2ccccc2)CC3)cc1,0,-1,2,-11,-1,.,.,
COc1ccccc1N(CC(O)CN1CCCC1)S(=O)(=O)c1ccccc1 (stereo unspecified),-3,-11,0,-5,0,0,.,
Cc1cccn2c(=O)nc(SCC(=O)N3CCCC3)nc12,2,-15,-2,-6,-2,.,.,
CN(C)c1ccc(C=c2c3ccccc3n3c2c2ccccc2[n+]3C)cc1,.,.,.,-259,9,.,.,
F[B-](F)(F)c1cc2cc(Br)ccc2s1,.,.,.,-12,0,.,.,
CCc1ccc(C2NC(C(=O)O)CS2)cc1 (stereo unspecified),.,.,.,.,.,-1,.,
O=C(/C=C/c1ccc(Cl)cc1Cl)NCCSc1ccccc1,9,5,12,-10,96*,1,92*,
COc1cccc(NC(=O)CN2C(=O)NC(C)(CCC(C)C)C2=O)c1 (stereo unspecified),12,0,3,0,0,-4,.,
CCN(CC)CCn1c(=N)n(CC(O)COc2cccc(C)c2)c2ccccc21 (stereo unspecified),-10,-4,0,-1,71*,0,-4,MPTP abs DR=4.5*;MPTP cs DR=66*
